Measured values as given in PubChem BioAssay (EPA / NIEHS).
Results filed as inconclusive are left out. Calls of active or inactive are those of the source. How the source made its calls, unless noted: active means hit-call score of the fitted dose curve at least 0.9, where 1 is the maximum; inconclusive means response in the unintended direction; inactive means score below 0.9.

Legend:
[1] = biological target: Cellular tumor antigen p53 (Homo sapiens) (UniProt P04637); assay: TOX21_p53_BLA_p5_ratio: Tox21 HCT-116 p53 Agonism Beta-lactamase Assay, Ratio, Phase 5 (AID 2283599)
Procedure, shortened: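 HCT-116 cells carrying a p53-inducible beta-lactamase reporter were seeded at 4000 cells/well and dosed after 5 h with compound in DMSO (217-fold dilution). After 16 h at 37C, CCF4-AM substrate was added for 2 h, and the 460/530 nm emission ratio was scored as gain-of-signal versus DMSO.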

[2] = TOX21_p53_BLA_p5_viability: Viability Assessment in the Tox21 HCT-116 p53 Agonism Beta-lactamase Assay, Phase 5 (AID 2283600)
Procedure, shortened: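 Counter-readout for cytotoxicity: ATP-dependent luminescence from CellTiter-Glo, read in the beta-lactamase wells after 30 min at RT, following a 16 h compound exposure at 37C.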

[3] = biological target: Cellular tumor antigen p53 (Homo sapiens) (UniProt P04637); assay: TOX21_p53_BLA_p4_ratio: Tox21 HCT-116 p53 Agonism Beta-lactamase Assay, Ratio, Phase 4 (AID 2283601)
Procedure, shortened: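 HCT116 cells carrying an inducible beta-lactamase reporter were plated at 4000 cells/well, rested 5 h, then exposed to compounds in DMSO (217-fold dilution) for 16 h at 37C. CCF4-AM substrate was loaded 2 h at room temperature; 460/530 nm emission ratio scored gain-of-signal versus DMSO.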

[4] = Tanguay_ZF_120hpf_MORT_legacy: (Legacy) Oregon State University Tanguay Lab 120 Hour Post-fertilization zebrafish Assay for Mortality (AID 2283633);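 on AC50: fitted as increase in binary mortality versus DMSO negative control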
Procedure, shortened: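 Mortality endpoint from a multiplexed whole-embryo zebrafish screen. Dechorionated wild-type embryos received compound at 6 hpf and remained under static exposure at 28C until 120 hpf, with death noted as a present/absent call.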

[5] = Tanguay_ZF_120hpf_YSE_legacy: (Legacy) Oregon State University Tanguay Lab 120 Hour Post-fertilization zebrafish Assay for Yolk Sac Edema (AID 2283634);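 on AC50: actives raise the incidence of yolk sac edema above the DMSO baseline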
Procedure, shortened: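 Readout: presence or absence of yolk sac edema at 120 hpf, fitted upward against DMSO controls. Exposure ran statically from 6 hpf in dechorionated embryos kept at 28C.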

[6] = Tanguay_ZF_120hpf_AXIS_legacy: (Legacy) Oregon State University Tanguay Lab 120 Hour Post-fertilization zebrafish Assay for Body Axis Malformation (AID 2283635);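 on AC50: potency for an increased fraction of larvae scored with body axis malformation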
Procedure, shortened: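 Static 6–120 hpf chemical exposure of dechorionated wild-type 5D zebrafish, one per well at 28C; morphology endpoint scored binary at 120 hpf relative to DMSO control.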

[7] = Tanguay_ZF_120hpf_EYE_legacy: (Legacy) Oregon State University Tanguay Lab 120 Hour Post-fertilization zebrafish Assay for Eye Malformation (AID 2283636);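 further: binary presence or absence of eye malformation scored by brightfield in 120 hpf larvae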
Procedure, shortened: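 Dechorionated wild-type Tropical 5D zebrafish embryos were exposed statically from 6 hpf, one per well, to 120 hpf at 28C in sealed, foil-covered plates with 0.64% DMSO. Eye malformation was scored present/absent by brightfield microscopy against DMSO controls.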

[8] = Tanguay_ZF_120hpf_SNOU_legacy: (Legacy) Oregon State University Tanguay Lab 120 Hour Post-fertilization zebrafish Assay for Snout Malformation (AID 2283637)
Procedure, shortened: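 Tropical 5D wild-type zebrafish embryos, dechorionated with pronase at 4 hpf, were exposed singly from 6 hpf to 120 hpf statically at 28C in 0.64% DMSO. Snout malformation was scored present/absent by brightfield microscopy, fitted against DMSO.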

[9] = Tanguay_ZF_120hpf_JAW_legacy: (Legacy) Oregon State University Tanguay Lab 120 Hour Post-fertilization zebrafish Assay for Jaw Malformation (AID 2283638);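 on AC50: active means more embryos with jaw malformation than DMSO controls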
Procedure, shortened: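 Static waterborne exposure of dechorionated wild-type (Tropical 5D) zebrafish from 6 to 120 hpf at 28C, 0.64% DMSO vehicle; 5uM trimethyltin chloride served as positive control. Jaw morphology recorded as binary at 120 hpf.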

[10] = Tanguay_ZF_120hpf_OTIC_legacy: (Legacy) Oregon State University Tanguay Lab 120 Hour Post-fertilization zebrafish Assay for Otic Vesicle Malformation (AID 2283639)
Procedure, shortened: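 Otic vesicle malformation is read as a yes/no morphology call at 120 hpf. Exposure is static at 28C with 0.64% (vol/vol) DMSO; embryos that die are excluded from non-mortality endpoints.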

[11] = Tanguay_ZF_120hpf_PE_legacy: (Legacy) Oregon State University Tanguay Lab 120 Hour Post-fertilization zebrafish Assay for Pericardial Edema (AID 2283640)
Procedure, shortened: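 Read-out is the presence or absence of pericardial edema at 120 hpf under brightfield, with gain of signal fitted against DMSO controls. Larvae (5D wild-type) were statically exposed at 28C with 0.64% final DMSO.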

[12] = Tanguay_ZF_120hpf_BRAI_legacy: (Legacy) Oregon State University Tanguay Lab 120 Hour Post-fertilization zebrafish Assay for Brain Malformation (AID 2283641)
Procedure, shortened: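 Brain malformation in Tropical 5D zebrafish was recorded as a binary endpoint after static compound exposure from early development to 120 hpf at 28C. Activity was analysed against DMSO as negative control.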

[13] = Tanguay_ZF_120hpf_SOMI_legacy: (Legacy) Oregon State University Tanguay Lab 120 Hour Post-fertilization zebrafish Assay for Somite Malformation (AID 2283647)
Procedure, shortened: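 5D WT zebrafish; chorion removed 4 hpf; 1 embryo/well from 6 hpf; static exposure to 120 hpf, 28C, 0.64% DMSO final. Endpoint: somite malformation, binary, brightfield. Mortality excluded.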

[14] = Tanguay_ZF_120hpf_CFIN_legacy: (Legacy) Oregon State University Tanguay Lab 120 Hour Post-fertilization zebrafish Assay for Caudal Fin Malformation (AID 2283649)
Procedure, shortened: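 Embryos were collected from Tropical 5D wild-type adults and dechorionated at 4 hpf. At 6 hpf each was exposed, one per well, at 0.64% DMSO and 28C. At 120 hpf fin morphology was scored; dead embryos were excluded.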

[15] = Tanguay_ZF_120hpf_PIG_legacy: (Legacy) Oregon State University Tanguay Lab 120 Hour Post-fertilization zebrafish Assay for Pigmentation Malformation (AID 2283650)
Procedure, shortened: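 Tropical 5D wild-type zebrafish embryos, dechorionated with pronase at 4 hpf, were exposed singly from 6 hpf to 120 hpf statically at 28C in sealed, dark plates with 0.64% DMSO; pigmentation scored present/absent by brightfield microscopy, fitted against DMSO.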

[16] = Tanguay_ZF_120hpf_CIRC_legacy: (Legacy) Oregon State University Tanguay Lab 120 Hour Post-fertilization zebrafish Assay for Circulatory Malformation (AID 2283651)
Procedure, shortened: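 Using wild-type Tropical 5D zebrafish, we exposed dechorionated embryos from 6 to 120 hpf in embryo medium with 0.64% DMSO. Circulatory defects were scored as present or absent; 5uM trimethyltin chloride served as positive control.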

[17] = Tanguay_ZF_120hpf_SWIM_legacy: (Legacy) Oregon State University Tanguay Lab 120 Hour Post-fertilization zebrafish Assay for Swim Bladder Malformation (AID 2283654);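 further: swim bladder malformation in each larva scored yes or no under brightfield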
Procedure, shortened: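 Dechorionated Tropical 5D wild-type embryos, placed singly from 6 hpf, were statically exposed at 28C to 120 hpf with 0.64% DMSO final; swim bladder malformation was scored present/absent by brightfield microscopy, gain of signal relative to DMSO controls.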

[18] = read-out: kallikrein-3 (KLK3), KLK3 (gene 354); assay: LTEA_HepaRG_KLK3: Life Technologies and Expression Analysis (LTEA) Assay for kallikrein-3 (KLK3) using HepaRG (AID 2283652; active means hit-call score of the fitted dose curve at least 0.9, where 1 is the maximum; inactive means score below 0.9); conditions: mRNA level, 48 h; actives raise or lower the signal
Procedure, shortened: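 Differentiated human HepaRG cells in serum-free induction medium exposed 48 h in duplicate, eight-point half-log series from 100 uM in 0.5% DMSO. KLK3 mRNA by qRT-PCR, normalised to ACTB, GAPDH, POLR2A; bidirectional fit versus DMSO.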

[19] = read-out: solute carrier (SLC22A6), SLC22A6 (gene 9356); assay: LTEA_HepaRG_SLC22A6: Life Technologies and Expression Analysis (LTEA) Assay for solute carrier (SLC22A6) using HepaRG (AID 2283653; active means hit-call score of the fitted dose curve at least 0.9, where 1 is the maximum; inactive means score below 0.9); conditions: mRNA level, 48 h; actives raise or lower the signal
Procedure, shortened: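 This endpoint tracks SLC22A6 mRNA induction or suppression in human HepaRG cultures after 48 h dosing, concentrations reaching 100 uM. Values derive from bidirectional fitting against DMSO controls.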

[20] = Tanguay_ZF_120hpf_PFIN_legacy: (Legacy) Oregon State University Tanguay Lab 120 Hour Post-fertilization zebrafish Assay for Pectoral Fin Malformation (AID 2283648);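 further: each larva judged yes or no for fin defect by brightfield with dead larvae skipped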
Procedure, shortened: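 Tropical 5D wild-type embryos, dechorionated with pronase at 4 hpf, were placed singly in wells at 6 hpf and statically exposed until 120 hpf at 28C, sealed and dark, with 0.64% (vol/vol) final DMSO; pectoral fin malformation scored present/absent.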

Measured: AC50

Cellular tumor antigen p53 (Homo sapiens), sequence (P04637 whole entry, looked up): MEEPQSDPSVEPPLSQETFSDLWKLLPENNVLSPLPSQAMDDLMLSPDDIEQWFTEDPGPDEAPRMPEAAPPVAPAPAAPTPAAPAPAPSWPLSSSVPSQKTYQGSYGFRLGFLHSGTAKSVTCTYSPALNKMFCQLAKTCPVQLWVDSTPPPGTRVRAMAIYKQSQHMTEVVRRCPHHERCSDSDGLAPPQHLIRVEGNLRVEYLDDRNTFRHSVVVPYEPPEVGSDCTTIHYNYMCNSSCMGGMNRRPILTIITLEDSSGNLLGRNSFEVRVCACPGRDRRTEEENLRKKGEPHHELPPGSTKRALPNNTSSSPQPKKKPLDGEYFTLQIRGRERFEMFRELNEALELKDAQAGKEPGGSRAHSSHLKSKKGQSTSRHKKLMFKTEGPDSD

CC(=O)[C@H]1CC[C@H]2[C@@H]3CCC4=CC(=O)CC[C@]4(C)[C@H]3CC[C@]12C
inactive: [1] | [2] | [3] | [4] | [5] | [6] | [7] | [8] | [9] | [10] | [11] | [12] | [13] | [14] | [15] | [16] | [17]

c1ccc(Nc2ccccc2)cc1
inactive: [1] | [2] | [3] | [6] | [13] | [14] | [15] | [17]
active: [4] 26.2 µM | [5] 12.2 µM | [8] 36.6 µM | [9] 20.7 µM | [12] 10.2 µM

CCCCC(CC)COC(=O)c1ccccc1C(=O)O (stereo not drawn)
inactive: [1] | [2] | [3] | [4] | [5] | [6] | [7] | [8] | [9] | [11] | [12] | [15] | [16] | [17]

S=C([S-])NCCNC(=S)[S-].[Mn+2]
inactive: [4] | [5] | [7] | [8] | [9] | [10] | [12] | [13] | [14] | [15] | [16] | [18] | [19] | [17]

CCCOC(=O)c1ccc(C(=O)OCCC)nc1
active: [4] 5.38 µM | [5] 1.17 µM | [6] 0.968 µM | [17] 1.97 µM
inactive: [1] | [3] | [7] | [8] | [9] | [10] | [15]

CCCCCOC(=O)COc1cc(N2C(=O)C3=C(CCCC3)C2=O)c(F)cc1Cl
inactive: [4] | [5] | [6] | [7] | [8] | [9] | [10] | [12] | [13] | [14] | [15] | [16] | [17]

S=C(S)NCCNC(=S)S.[Mn+2].[S-]C([S-])=NCCN=C([S-])[S-].[Zn+2]
inactive: [4] | [5] | [6] | [7] | [8] | [9] | [10] | [12] | [13] | [20] | [14] | [15] | [16] | [19] | [17]

CCOC(=O)c1ccc(O)cc1
inactive: [1] | [3] | [4] | [5] | [6] | [7] | [9] | [11] | [12] | [14] | [15] | [16] | [17]
active: [8] 24.5 µM

C=CCOC(Cn1ccnc1)c1ccc(Cl)cc1Cl (stereo not drawn)
active: [4] 13.8 µM | [5] 1.46 µM | [8] 4.34 µM | [9] 3.98 µM
inactive: [6] | [7] | [11] | [14]

CCOC(=O)COc1cc(-n2ncc(C(F)(F)F)c(C)c2=O)c(F)cc1Cl
inactive: [3] | [4] | [5] | [6] | [7] | [8] | [10] | [13] | [14] | [15] | [16] | [17]

CCN(CC)C(=O)c1cccc(C)c1
inactive: [4] | [5] | [6] | [7] | [8] | [9] | [10] | [12] | [13] | [14] | [15] | [16] | [17]

O=C(c1ccccc1)C1CCCCC1
inactive: [4] | [5] | [6] | [7] | [8] | [9] | [10] | [12] | [13] | [14] | [15] | [16] | [17]

N#CSCSc1nc2ccccc2s1
active: [4] 0.539 µM
inactive: [5] | [6] | [7] | [8] | [9] | [10] | [12] | [13] | [14] | [15] | [16] | [19] | [17]

CCSC(=O)N(CC(C)C)CC(C)C
inactive: [1] | [3] | [4] | [5] | [6] | [7] | [8] | [9] | [10] | [12] | [13] | [14] | [15] | [17]

C[C@]12C[C@H](O)[C@H]3[C@@H](CCC4=CC(=O)CC[C@@]43C)[C@@H]1CC[C@@H]2C(=O)CO
inactive: [1] | [3] | [4] | [5] | [6] | [7] | [8] | [9] | [10] | [13] | [14] | [15] | [16]
